These results are taken from PubChem BioAssay (EPA / NIEHS).

The source made the active and inactive calls. Rule for the calls: active = hit-call score of the fitted dose curve at least 0.9, where 1 is the maximum; inactive = score below 0.9.

Read-out in the assay: Interferon-gamma inducible Protein 10 (IP10), CXCL10 (gene 3627)
Put plainly: BSK_hDFCGF_IP10: BioMAP Diversity Plus: hDFCGF Assay for Interferon-gamma inducible Protein 10 (IP10) Biomarker Activity (AID 2283053). The following applies: primary human foreskin fibroblasts; actives raise or lower the signal. Put shortly:
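Chemical-treated human skin fibroblasts (primary) were sampled at 24 h for IP-10 by ELISA. Both increases and decreases relative to DMSO were scored.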
For `CC(=O)OC1CC(C)OC(C)O1` (stereo not given), the outcome was inactive.

`CC(=O)OCC(COC(C)=O)OC(C)=O`: the outcome was inactive.

In the case of `CCCCc1nc2cccnc2n1Cc1ccc(-c2ccccc2-c2nnn[nH]2)cc1`, the concentration at half-maximal activity (AC50) was 32 µM (active).

Turning to `O=C1OC(c2ccc(O)cc2)(c2ccc(O)cc2)c2ccccc21`, the result was inactive.

Turning to `Cc1cc(Cc2ccc(N)c(C)c2)ccc1N`, the result was inactive.

Take `CC(C)COC(=O)CCCCC(=O)OCC(C)C`: the result was inactive.

Take `CCCCC(CC)COP(=O)(OCC(CC)CCCC)OCC(CC)CCCC` (stereo not given): the outcome was inactive.

In the case of `O=C(Oc1ccccc1)c1cccc(C(=O)Oc2ccccc2)c1`, the outcome was inactive.

On to `CCCCOC(=O)CCCCC(=O)OCCCC`, for which the outcome was inactive.

As to `OCC(O)CO`, the result was inactive.

In the case of `O=NO`, the outcome was inactive.

For the compound `CCCCCCC(CCCCCCCCCCC(=O)OCC(COC(C)=O)OC(C)=O)OC(C)=O` (stereo not given), the outcome was inactive.

As to `Nc1nc(Cl)nc2c1ncn2[C@H]1C[C@H](O)[C@@H](CO)O1`, the result was inactive.

With `Oc1ccc(O)cc1`, the AC50 was 20.6 µM (active).

Consider `C/C=C/C=C/C(=O)O`, for which the result was inactive.

For the compound `Cc1ccc(C(C)(C)C)c(O)c1`, the outcome was inactive.

As to `CC(C)(C)c1ccccc1`, the outcome was inactive.

On to `CCCCC(CC)CO` (stereo not given), for which the outcome was inactive.

Regarding `N[C@@H](Cc1c[nH]c2ccccc12)C(=O)O`, the result was inactive.

`Cc1ccc(-c2cc(C(F)(F)F)nn2-c2ccc(S(N)(=O)=O)cc2)cc1`: the outcome was inactive.

Turning to `O=C(O)c1cccnc1`, the outcome was inactive.

For `O=C1NC(=O)C(c2ccccc2)(c2ccccc2)N1`, the outcome was inactive.

On to `Nc1nc(=S)c2[nH]cnc2[nH]1`, for which the result was inactive.

Turning to `CSc1ccc(Oc2ccc(S(N)(=O)=O)cc2CN(C)C)cc1C`, the outcome was inactive.

Turning to `CC(=O)O[C@]1(C(C)=O)CC[C@H]2[C@@H]3C=C(Cl)C4=CC(=O)[C@@H]5C[C@@H]5[C@]4(C)[C@H]3CC[C@@]21C`, the outcome was inactive.

By AC50 is commonly meant the concentration at which the activity in the assay is half-maximal.
